The nature of assay [1]: inhibitors of TNFa-induced NFkB p65 translocation, primary screen, imaging, HUVEC, MLSMR starter and 10KST1 sets (AID 438;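 active means inhibition above 20% together with a positive visual image hit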;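 further: compound added about 3h40 before a 20 min TNFalpha stimulation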;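 on inhibition: signal is the nuclear over cytoplasmic p65 intensity ratio per well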). Particulars: HUVEC TNFa-induced p65 nuclear translocation; cell count: measured here: nuclei count (cytotoxicity indicator), at 2.08 µM; inhibition: at 2 µM, stronger effect = higher value, 0% TNFa-plus-vehicle, 100% no-TNFa wells.
Assay [2] is described as follows: inhibitors of mutant huntingtin aggregation, primary screen, imaging, exon1htt(103Q)mCFP cells, high-content imaging (AID 483;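 active means visual image review flags a hit and inhibition of aggregation exceeds 20%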;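 further: compound exposure lasted 3 days before fixation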;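 on nuclei count: percent of the per-plate median nuclei count of sample wells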). The following applies: exon1htt(103Q)mCFP cell line, aggregate imaging, at 2 µM; inhibition of aggregation: stronger effect = higher value; nuclei count: measured here: cell count, toxicity.
A short description of assay [3]: inhibitors of E-selectin induction by TNFa, primary screen, imaging, HUVEC, immunofluorescence, MLSMR starter and 10KST1 sets (AID 487).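 On inhibition: signal is fraction of cell area covered by stained E-selectin grains.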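 On nuclei count: 100% = median nuclei count of all wells on the same plate.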 The following applies: HUVEC TNFalpha-induced E-selectin immunofluorescence imaging, at 2 µM; inhibition: stronger effect = higher value; nuclei count: measured here: cell number, toxicity.
Assay [4] is described as follows: DUSP6 inhibitors restoring Erk phosphorylation by chemical complementation, primary imaging in DUSP6-transfected HeLa (AID 609;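 active means compounds giving at least 50% inhibition in the cell-based MKP-3 phosphatase rescue imaging test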;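 on inhibition: phospho-Erk level distribution per well compared with pooled transfected vehicle control wells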). The following applies: HeLa MKP-3 transfected, phospho-Erk imaging KS statistic, at 10 µM, cells stimulated with TPA for 15 min.
The target of assay [5] is Dual specificity protein phosphatase 6 (Homo sapiens) (UniProt Q16828). Described as above. The following applies: HeLa MKP-3 transfected, phospho-Erk imaging KS statistic; at 10 µM; stronger effect = higher value; cells stimulated with TPA for 15 min.
Chain of Dual specificity protein phosphatase 6 (Homo sapiens) (Q16828 whole entry, looked up): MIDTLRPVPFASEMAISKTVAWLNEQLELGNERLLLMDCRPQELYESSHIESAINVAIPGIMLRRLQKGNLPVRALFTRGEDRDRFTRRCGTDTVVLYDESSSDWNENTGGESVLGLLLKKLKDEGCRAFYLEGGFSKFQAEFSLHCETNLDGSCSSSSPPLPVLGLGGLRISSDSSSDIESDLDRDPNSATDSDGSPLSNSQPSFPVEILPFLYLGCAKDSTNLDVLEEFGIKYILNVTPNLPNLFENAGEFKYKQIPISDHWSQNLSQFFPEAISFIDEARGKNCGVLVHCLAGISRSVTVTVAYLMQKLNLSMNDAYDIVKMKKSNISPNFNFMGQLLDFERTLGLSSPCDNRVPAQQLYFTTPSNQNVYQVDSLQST
Assay [6] has as its target Voltage-gated potassium channel subunit beta-2 (Rattus norvegicus) (UniProt P62483). Nature of the assay: KvBeta enzyme negative modulators, primary screen, biochemical, NADPH fluorescence (AID 622;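 active means fluorescence slope higher than the sample average by over 3 SD, cut at about -0.22 in these data, passing the limit was not always enough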;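 further: slope of raw intensity against log time taken from 70 to 1610 s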). The following applies: recombinant KvBeta, 4-cyanobenzaldehyde reduction, at 10 µM, stronger effect = higher value.
Assay [7] has the same target. The assay can be described thus: KvBeta positive modulators, primary screen, biochemical, NADPH fluorescence (AID 623;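 active means NADPH fluorescence slope more negative than the mean of all samples by about 3 SD, 99.7% confidence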;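 further: fluorescence intensity change per second fitted from 20 to 320 s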). The following applies: Recombinant KvBeta, NADPH fluorescence decrease slope, 10 min; at 10 µM; stronger effect = lower value.
Assay [8] has as its target Alpha-2C adrenergic receptor (Homo sapiens) (UniProt P18825). The assay can be described thus: modulators of alpha2C/GIRK thallium flux, primary screen, cell-based, HEK293 alpha2C/GIRK1/2 (AID 624;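 active means fluorescence slope after compound addition differing from the mean of all screened samples at 99.7% confidence, in either direction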;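 further: slope of fluorescence ratio to pre-addition baseline per second over 15 to 24 s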). Particulars: thallium flux BTC fluorescence, at 10 µM, actives lie on both sides.
Assay [9] concerns the target Muscarinic acetylcholine receptor M4 (Homo sapiens) (UniProt P08173). Nature of the assay: compounds altering M4/GIRK thallium flux, either direction, primary screen, M4 allosteric agonist project, cell-based, HEK293 M4/GIRK, BTC-AM (AID 625;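 active means fluorescence slope after compound addition differing from the mean of all tested samples at 99.7% confidence, mostly higher but some lower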;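 further: thallium influx through GIRK channels coupled to M4 in HEK293 cells with BTC-AM dye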). The following applies: at 10 µM, actives lie on both sides.
Assay [10] is described as follows: inhibitors of larval lipid processing in zebrafish, primary screen, whole organism, PED6 fluorescence, gall bladder and intestine (AID 686;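 active means a full or partial loss of lipid-probe fluorescence in the fish gall bladder, intestine or both, judged by eye; inactive means no fluorescence loss, or compound toxic to the fish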;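 further: larvae 5 to 7 days old with five fish per well; signal comes from phospholipase A2 cleavage of quenched PED6 carried via bile; overnight exposure to compound and PED6 before scoring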). Particulars: Zebrafish larvae PED6 lipid processing, fluorescence scoring; screened at 20 µM (by protocol).
Assay [11] is described as follows: inhibitors of Chlamydomonas gravitaxis, primary screen, whole organism, Chlamydomonas reinhardtii, WT vs cilia-less mutant, absorbance, 96-well (AID 463189;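 active means inhibition at or above 50% relative to wild type and mutant plate controls; inactive means inhibition below 50%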;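 further: 0% = wild type cc124 cells in DMSO and 100% = ciliumless bld1 mutant cells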). Particulars: OD600 absorbance, 2 days, at 10 µM, stronger effect = higher value.
Assay [12] can be described thus: inhibitors of Sendai virus-induced IRF3 signaling, primary screen, TLR/RLR signaling modifier project, cell-based, Sendai virus stimulus, luciferase, 10K MLSCN set (AID 602276;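 active means inhibition at or above 50% at 10 µM; inactive means inhibition below 50%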;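 further: firefly luciferase from ISG56 promoter only with Renilla not read in this screen; 0% = Sendai virus plus DMSO and 100% = medium plus DMSO without virus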). The following applies: HEK293 RL24 IRF3 luciferase reporter, at 10 µM, stronger effect = higher value. (In general: In a reporter assay the amount or activity of a reporter protein is the signal.)
The nature of assay [13]: inhibitors of poly I:C-induced TLR3 signaling, primary screen, cell-based, poly I:C stimulus, luciferase, 10K MLSCN set (AID 602277;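 active means inhibition of the reporter signal at or above 50%; inactive means inhibition below 50%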). The following applies: HEK293-TLR3 RL24 IRF3 luciferase reporter, at 10 µM, stronger effect = higher value.
Where [14] appears, read: measured here: cell density z-score.
The mark [15] stands for this setting: measured here: nuclear c-Myc green intensity z-score.
[16] abbreviates: measured here: nuclear pErk red intensity z-score, stronger effect = higher value.

Structures are written as SMILES. Active and inactive are the calls of the source.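 How the source made its calls, unless noted: active means visually confirmed hit in the image check and inhibition above 20%; inconclusive means visually confirmed hit but inhibition not above 20%; inactive means no visual hit in the image check.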

Chain of Voltage-gated potassium channel subunit beta-2 (Rattus norvegicus) (P62483 whole entry, looked up): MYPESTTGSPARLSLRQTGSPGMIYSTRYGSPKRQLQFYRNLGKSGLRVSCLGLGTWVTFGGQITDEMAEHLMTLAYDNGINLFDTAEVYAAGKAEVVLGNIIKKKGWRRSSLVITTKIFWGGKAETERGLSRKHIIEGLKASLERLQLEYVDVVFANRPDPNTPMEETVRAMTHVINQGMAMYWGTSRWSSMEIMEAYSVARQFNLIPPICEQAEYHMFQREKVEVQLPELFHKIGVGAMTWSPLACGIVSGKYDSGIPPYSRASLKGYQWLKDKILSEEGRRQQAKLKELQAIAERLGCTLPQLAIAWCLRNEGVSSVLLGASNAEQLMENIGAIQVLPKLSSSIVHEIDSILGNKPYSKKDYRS
Chain of Muscarinic acetylcholine receptor M4 (Homo sapiens) (P08173 whole entry, looked up): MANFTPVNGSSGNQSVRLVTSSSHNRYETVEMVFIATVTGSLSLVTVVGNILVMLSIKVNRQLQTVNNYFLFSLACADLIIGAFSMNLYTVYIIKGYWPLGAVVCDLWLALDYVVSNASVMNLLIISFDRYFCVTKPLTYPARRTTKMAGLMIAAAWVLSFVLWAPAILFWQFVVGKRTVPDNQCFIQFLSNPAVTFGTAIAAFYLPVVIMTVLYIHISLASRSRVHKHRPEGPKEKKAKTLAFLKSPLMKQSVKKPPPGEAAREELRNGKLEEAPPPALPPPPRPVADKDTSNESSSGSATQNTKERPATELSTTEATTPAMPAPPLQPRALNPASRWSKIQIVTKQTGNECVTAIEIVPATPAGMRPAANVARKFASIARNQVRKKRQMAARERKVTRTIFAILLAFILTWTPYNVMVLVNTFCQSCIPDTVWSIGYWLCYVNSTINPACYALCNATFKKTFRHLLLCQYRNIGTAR
Chain of Alpha-2C adrenergic receptor (Homo sapiens) (P18825 whole entry, looked up): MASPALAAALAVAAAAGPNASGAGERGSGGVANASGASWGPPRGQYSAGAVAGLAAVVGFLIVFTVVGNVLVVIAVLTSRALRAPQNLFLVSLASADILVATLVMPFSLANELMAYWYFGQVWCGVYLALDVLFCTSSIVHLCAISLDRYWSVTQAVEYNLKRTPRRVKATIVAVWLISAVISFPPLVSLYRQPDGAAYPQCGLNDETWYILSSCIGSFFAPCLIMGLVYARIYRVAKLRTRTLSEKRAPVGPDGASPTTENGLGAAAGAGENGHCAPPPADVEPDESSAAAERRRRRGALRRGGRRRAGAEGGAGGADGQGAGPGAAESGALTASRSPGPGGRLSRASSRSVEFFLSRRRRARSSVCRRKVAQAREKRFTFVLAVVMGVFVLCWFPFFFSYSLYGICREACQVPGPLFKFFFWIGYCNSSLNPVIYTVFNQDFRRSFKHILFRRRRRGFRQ

The term inhibition denotes the drop in the measured response relative to a control, in per cent. Take `Cc1ccc(NC(=O)CSC2=C(C#N)C(c3ccc4c(c3)OCO4)CC(=O)N2)cc1C` (stereo not drawn): in assay [1], the cell count was 636. In addition, the inhibition in assay [1] is 1.6% (inactive); in assay [3], -11.7% (inactive); in [5] it was 6.51% (inactive); in [11], 25.6% (inactive); in assay [12], -18.5% (inactive); in assay [13] it was -9.47% (inactive). Also, the inhibition of aggregation in [2] was -10.3% (inactive). Besides, the nuclei count in assay [2] and in assay [3] was 122% each time. Besides, the results for the z-score in [4] (setting [14]), in [4] (setting [15]) and in [4] (setting [16]) were 0.402, 0.339 and -0.3, respectively. The fluorescence slope is -0.486 (inactive) in assay [6] and 0.00748 (inactive) in assay [9]. The NADPH fluorescence slope in assay [7] was -2.7e-05 (inactive). Besides, in assay [8], the slope was 0.00695 (inactive). For the same compound, the outcome in assay [10] was inactive.
Consider `CCOc1ccc(S(=O)(=O)N(C)C)cc1-c1nc2c(C(C)(C)C)nn(C)c2c(=O)[nH]1`, for which the cell count in assay [1] came to 411. Further, the inhibition was 20.9% (active) in assay [1]; 27.5% (inactive) in assay [3]; 17.3% (inactive) in [5]; 19.7% (inactive) in assay [11]; -1.7% (inactive) in assay [12]; -7.19% (inactive) in assay [13]. Moreover, the inhibition of aggregation in [2] was -22.3% (inactive). Also, the nuclei count in assay [2] was found to be 107%; in assay [3], 115%. The z-score in assay [4] (setting [14]) was 1.1; in assay [4] (setting [15]) it was 0.134; in [4] (setting [16]), -1.43. For the same compound, the figures for the fluorescence slope in [6] and in assay [9] were -0.477 (inactive) and 0.00621 (inactive), respectively. For the same compound, the NADPH fluorescence slope in assay [7] was -0.000115 (inactive). In addition, in assay [8], the slope was 0.00418 (inactive). In addition, the call in assay [10] was inactive.
As for `CCCCC(=O)O[C@H]1CC[C@H]2[C@@H]3CCc4cc(O)ccc4[C@H]3CC[C@]12C`, in assay [1], the cell count worked out at 524. Also, the inhibition in [1] was -3.1% (inactive); in assay [3], -104% (inactive); in assay [5], -0.828% (inactive); in assay [11] it was 22.7% (inactive); in assay [12], 16.8% (inactive); in assay [13] it was 40.4% (inactive). For the same compound, in assay [2], the inhibition of aggregation was 7% (inactive). The nuclei count in [2] was found to be 88.9%; in assay [3] it was 131%. Besides, the z-score in assay [4] (setting [14]) was -0.577; in assay [4] (setting [15]) it was -1.69; in [4] (setting [16]) it was -0.657. Further, the fluorescence slope in assay [6] is -0.453 (inactive). For the same compound, the NADPH fluorescence slope in assay [7] was -3e-05 (inactive). Moreover, the slope in assay [8] is 0.00721 (inactive).
As for `COc1ccc(OC)c(C2/C(=C(\O)c3ccc4c(c3)OCCO4)C(=O)C(=O)N2CCCN(C)C)c1` (stereo not drawn), the cell count in assay [1] came to 490. Besides, the inhibition in assay [1] is -0.9% (inactive); in [3], -76.5% (inactive); in assay [5], 18.2% (inactive); in assay [11], 40.2% (inactive); in [12] it was 11% (inactive); in assay [13] it was 23.3% (inactive). Moreover, the inhibition of aggregation in assay [2] was -12.7% (inactive). For the same compound, the nuclei count was 115% in assay [2] and 130% in assay [3]. Also, the z-score in [4] (setting [14]) is 0.935; in assay [4] (setting [15]), 0.819; in assay [4] (setting [16]), -1.07. Also, the fluorescence slope in [6] is -0.459 (inactive); in assay [9], 0.00426 (inactive). Besides, the NADPH fluorescence slope in [7] was -0.000132 (inactive). For the same compound, in assay [8], the slope is 0.0076 (inactive). In addition, the compound was called inactive in assay [10].
As to `N#Cc1nc(COc2ccc(Br)cc2)oc1N1CCCC1`, the cell count in assay [1] stood at 482. Besides, the inhibition is -2.8% (inactive) in assay [1]; 14.5% (inactive) in assay [3]; 6.04% (inactive) in assay [5]; -0.7% (inactive) in [11]; 12.8% (inactive) in [12]; 1.37% (inactive) in [13]. The inhibition of aggregation in assay [2] is -13.8% (inactive). The nuclei count in assay [2] turned out to be 111%; in assay [3] it was 132%. Moreover, the z-score is -1.92 in [4] (setting [14]), 1.26 in [4] (setting [15]) and 1.21 in assay [4] (setting [16]). Further, the fluorescence slope in [6] was -0.434 (inactive); in [9] it was 0.00636 (inactive). The NADPH fluorescence slope in assay [7] is -7e-05 (inactive). Further, the slope in [8] was 0.00386 (inactive). Further, the result in [10] was inactive.

Values taken from PubChem BioAssay.
